# From PubChem BioAssay (NCI)
# This is part of a sample that, as a whole, favours compounds with a hit. Of some 83,000 tested, about 20% had one in any assay.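 Treatment: one concentration, 48 hours, 96-well format. Scoring: percent growth, with anything below 10 considered active.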 Unmarked numbers belong to inactive results. Activity calls are given as the source filed them.
# Columns and labels:
# Experiment in all cases: NCI-60 one-dose screen, 48 h (100 = growth as untreated, 0 = no growth, -100 = all killed)
# Settings in all cases: 10 µM unless noted
# NCI-H23 lung = tested on: NCI-H23 lung
# NCI-H226 lung = tested on: NCI-H226 lung
# NCI-H322M lung = tested on: NCI-H322M lung
# HOP-62 NSCLC = tested on: HOP-62 NSCLC
# NCI-H460 lung = tested on: NCI-H460 lung
# HOP-92 NSCLC = tested on: HOP-92 NSCLC
# NCI-H522 lung = tested on: NCI-H522 lung
# A549/ATCC NSCLC = tested on: A549/ATCC NSCLC
# 786-0 renal = tested on: 786-0 renal
# COLO 205 colon = tested on: COLO 205 colon
Structure (SMILES),growth (NCI-H23 lung),growth (NCI-H226 lung),growth (NCI-H322M lung),growth (HOP-62 NSCLC),growth (NCI-H460 lung),growth (HOP-92 NSCLC),growth (NCI-H522 lung),growth (A549/ATCC NSCLC),growth (786-0 renal),growth (COLO 205 colon)
CCOC(=O)c1c(/C=C/C(=O)O)nc2ccccc2c1/C=C/c1ccccc1,50.3%,53.8%,72.7%,63.3%,28.5%,60.1%,40.9%,70.7%,54.9%,84%
O=C(O)c1ccc2c(c1Cl)C(=O)c1ccccc1C2=O,93.4%,103%,102%,82.5%,102%,109%,106%,116%,91.1%,115%
Cc1cc(C(=O)c2ccccc2)c(C)c2c1[nH]c1ccc(Cl)cc12,24.6%,50.6%,42%,34.3%,5.49% (active),54.8%,20.8%,19.6%,24.4%,-24.8% (active)
O=C1C=C[C@]2(C[C@@H](c3cccc(C(F)(F)F)c3)O[C@@H](c3cccc(C(F)(F)F)c3)O2)O1,50.1%,-72.7% (active),74.3%,4.06% (active),1.85% (active),-5.73% (active),-78.8% (active),27.3%,-88.8% (active),12.1%
C(=N\Nc1ncc(-c2cc3cc4c(cc3o2)OCO4)s1)/c1ccco1,20.9%,58.4%,77.3%,62.1%,13.3%,63.2%,8.73% (active),-10.1% (active),1.77% (active),6.46% (active)
CNC(=O)c1cc(Oc2ccc3nc(Nc4ccc(Cl)c(C(F)(F)F)c4)ccc3c2)ccn1,72.5%,56.9%,89.2%,85.1%,55.8%,59.2%,22.7%,48.2%,85%,52.6%
N#Cc1c(N)nc(NCCO)nc1-c1ccc(F)cc1,96.7%,77.1%,102%,93.3%,103%,75.9%,86.6%,71.8%,97.1%,92.5%
Cc1cc(/C=C\c2ccc3ccccc3[n+]2C)c(O)c2ncccc12,-4.98% (active),-35.5% (active),8.71% (active),20.3%,4.5% (active),19.4%,32.1%,12%,9.72% (active),9.56% (active)
c1c[nH]c(CNC2CCCCC2)c1,97.7%,102%,104%,103%,105%,72.9%,109%,103%,112%,115%
O=S(=O)(NCCCNc1cc(-c2c(-c3cccc(O)c3)nc3sccn23)ccn1)c1cccc(Cl)c1,49.1%,61.5%,85.5%,72.8%,47.3%,111%,44.1%,66.5%,54.8%,46.3%
COc1ccccc1N1C(=O)/C(=C/C2=Cc3ccccc3OC2)SC1=S,97.6%,103%,92.6%,91.7%,102%,97.7%,90%,95.7%,101%,109%
Oc1ccc(CN2CCC(N3CCOCC3)CC2)c2cccnc12,15.2%,64.6%,57%,17.2%,10.8%,-16% (active),-14.9% (active),14.1%,35.1%,104%
O=C(NCCc1ccc(O)c(O)c1)C12CC3CC(CC(C3)C1)C2,84.9%,93.7%,114%,74.3%,110%,65.5%,9.83% (active),105%,87.9%,90%
Cc1ccc(-c2cc3c(cc2O)C2CCCCC2(N2CCOCC2)O3)cc1 (stereo not given),94.8%,108%,101%,110%,103%,85.7%,82.7%,96.1%,108%,113%
O=C(O)CN1C(=O)CCC1=O,104%,101%,123%,97.1%,115%,97.2%,103%,98.4%,105%,118%
COc1cc(C2CC(=O)Nc3c2c(C)nn3-c2nc3ccccc3[nH]2)cc2c1OCC(=O)N2 (stereo not given),74.6%,76.2%,94%,80.8%,67.1%,56.9%,71.4%,66.8%,58.5%,79.2%
COC1=C(OC)C(=O)C(OC)=C(OC)C1=O,98.6%,93.6%,95.7%,112%,108%,103%,108%,90%,99.3%,113%
COc1ccc(C2c3ccc4ccccc4c3Oc3nc(C)[nH]c(=O)c32)cc1 (stereo not given),92%,92.4%,101%,89%,99.4%,91%,77%,109%,107%,110%
NC(N)=NN=C(c1ccccc1)c1ccccc1,17.8%,51.4%,45.5%,28.6%,14.4%,60.7%,28.2%,50.8%,26.2%,-0.806% (active)
CC(=O)N1N=C(c2ccc(Nc3nc(Nc4ccc(F)cc4)nc(Nc4ccc(F)cc4)n3)cc2)CC1c1cccc([N+](=O)[O-])c1 (stereo not given),78.9%,101%,85.6%,82%,102%,71.2%,77%,91.1%,86.4%,84.9%
Nc1nc(N)c2c(n1)NC(c1ccccc1)C1CCc3ccccc3C1=N2 (stereo not given),39.3%,53.3%,64.4%,70.2%,18.5%,72.2%,89.9%,63.4%,55.1%,27.6%
C=C(C)[C@@H]1CC[C@]2(C(=O)NC3CCCCC3)CC[C@]3(C)[C@H](CC[C@@H]4[C@@]5(C)CCC(=O)C(C)(C)[C@@H]5CC[C@]43C)[C@@H]12,88.7%,74.6%,91.9%,97.7%,98.3%,81.5%,86.9%,85.6%,85.7%,103%
CCCCOc1nc2ccccc2cc1C1CNC(=O)c2ccccc2N1 (stereo not given),23.8%,0.702% (active),47.2%,23%,6.89% (active),48.9%,-13.6% (active),19.9%,26.2%,9.84% (active)
CCN(CC)c1ccc(C(=O)c2ccc(N(CC)CC)cc2)cc1,3.77% (active),48.5%,54.7%,29.2%,6.72% (active),51.2%,3.66% (active),31.9%,4.16% (active),-29% (active)
Cc1cccc(-c2nc(N(C)c3ccc4ncsc4c3)c3ccccc3n2)n1,78.2%,84%,100%,69.7%,70.7%,91.8%,30.4%,48.5%,94%,57.3%
COc1nc2c(c(=O)n1C)CN(c1ccccc1)C(=O)CN2C,56.9% [100 µM],52.3% [100 µM],62.1% [100 µM],63.6% [100 µM],59.4% [100 µM],56.9% [100 µM],67% [100 µM],55.7% [100 µM],55.2% [100 µM],68.8% [100 µM]
